Screening data as filed in PubChem.
TRPV1 PAM – HTS Assay for Compounds that Act as Potentiators of the Vanilloid Receptor 1; potentiation, % at 8.33 µM; Transient receptor potential cation channel subfamily V member 1 (Homo sapiens), Q8NER1; 320,000 tested, 0.02% active; AID 540277, 2011; TRPV1-expressing cells, Fluo-8 calcium influx, capsaicin EC20 potentiation; in the data active = potentiation above about 80%; inconclusive = between about 30% and that limit; also: 0% is about no effect
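TRPV1-expressing cells were cultured overnight at 35.5C and loaded with Fluo-8 calcium dye for 40 to 90 min at room temperature. After a 10 s baseline, compound was added and calcium influx was read kinetically for 3 min (ex 480/em 520 nm).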
D1 agonist – Allosteric Agonists of the Human D1 Dopamine Receptor: qHTS; 360,000 tested, 1% active; D(1A) dopamine receptor (Homo sapiens), P21728; HEK293 T-REx D1 cells, calcium flux, agonist mode; activation, % at 2 µM; in the data active = activation above about 30%; also: 0% is about no effect
Target sequence (P21728 whole entry, looked up): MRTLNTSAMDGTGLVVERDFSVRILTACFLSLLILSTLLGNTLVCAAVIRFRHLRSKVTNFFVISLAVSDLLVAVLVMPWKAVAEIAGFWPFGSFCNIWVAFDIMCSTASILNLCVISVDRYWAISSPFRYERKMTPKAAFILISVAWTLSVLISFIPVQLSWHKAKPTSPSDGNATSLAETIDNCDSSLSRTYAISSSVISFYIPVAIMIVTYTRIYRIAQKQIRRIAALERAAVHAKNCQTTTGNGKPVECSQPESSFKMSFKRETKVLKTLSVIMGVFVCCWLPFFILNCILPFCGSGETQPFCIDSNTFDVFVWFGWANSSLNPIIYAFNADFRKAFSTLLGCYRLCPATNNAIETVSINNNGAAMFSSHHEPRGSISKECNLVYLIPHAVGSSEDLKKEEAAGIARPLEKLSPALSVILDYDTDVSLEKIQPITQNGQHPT
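Tetracycline-induced HEK293 TREx D1 cells, force-coupled to calcium signalling, were dye-loaded with a no-wash calcium kit. Compound was pin-added after a 10 s baseline. Fluorescence was read kinetically at 1 cycle/s for 180 s, with calcium rises flagged as agonism.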
TRPV1 agonist – HTS Assay for Compounds that Act as Agonists of the Vanilloid Receptor 1. Transient receptor potential cation channel subfamily V member 1 (Homo sapiens), Q8NER1. AID 540275, 2011. activation, % at 8.33 µM. 320,000 tested, 0.19% active. TRPV1-expressing cells, Fluo-8 calcium influx, agonist mode; in the data active = activation above about 80%; inconclusive = between about 30% and that limit; also: 0% is about no effect
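TRPV1-expressing cells were cultured overnight at 35.5C and loaded with Fluo-8 calcium dye for 40 to 90 min at room temperature. After a 10 s baseline, compound was added and calcium influx was read kinetically for 3 min (ex 480/em 520 nm).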
D1 PAM – Potentiators of Human D1 Dopamine Receptor: qHTS; HEK293 TREx D1 cells, calcium flux, dopamine EC20 potentiation; 360,000 tested, 0.036% active; AID 504651, 2011; D(1A) dopamine receptor (Homo sapiens), P21728; potentiation, % at 10 µM; in the data active = potentiation above about 30%; also: 0% is about no effect
D1 antagonist – Antagonist of Human D 1 Dopamine Receptor: qHTS; HEK293 TREx D1 cells, calcium flux, dopamine EC80; active compounds read low; activity change, negative = inhibition, % at 10 µM; 360,000 tested, 3.2% active; AID 504652, 2011; in the data active = activity change below about -30%; also: % is scaled to controls: 0 for no effect and ±100 for the full control effect
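After overnight tetracycline induction at 30 C, force-coupled D1 HEK293 cells took up a no-wash calcium dye at room temperature. Compounds were added and monitored 180 s, and the response to EC80 dopamine was then recorded.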
Starred values were filed as active, the others as inactive. In the library only some 4.2% were active in any assay of this set; here they are far more common.

What do the screens show for `Nc1nnc(SCC(=O)Nc2nccs2)s1`?
TRPV1 PAM: 20; D1 agonist: 1; TRPV1 agonist: 3; D1 PAM: -5; D1 antagonist: -43*

How did COC(=O)c1ccc(NS(=O)(=O)c2ccccc2)o1 do in these assays?
TRPV1 PAM: 2; D1 agonist: 5; TRPV1 agonist: -2; D1 PAM: -6; D1 antagonist: -33*

What do the screens show for `COc1ccc(CCNc2nc(SCc3cccc(Cl)c3)nc3ccccc23)cc1OC`?
D1 agonist: 5; D1 PAM: 5; D1 antagonist: 16

How did CCOc1ccc(C(=O)NCc2ccc3c(c2)CCN3C(=O)c2ccccc2)cc1 do in these assays?
D1 agonist: 0; D1 PAM: -1; D1 antagonist: 10

How did CCOC(=O)c1c(C)c(-c2ccccc2)n(CC(=O)Nc2cc(C)cc(C)c2)c1C do in these assays?
D1 agonist: 5; D1 PAM: 5; D1 antagonist: 14

Results for Cc1ccccc1NC(=O)CSc1cn(CC(=O)N(C(C)C)C(C)C)c2ccccc12 ?
D1 agonist: 2; D1 PAM: -5; D1 antagonist: 1

Results for O=C(Cc1ccc(F)cc1)Nc1nc(-c2ccc(F)cc2)cs1 ?
TRPV1 PAM: -31; D1 agonist: 4; TRPV1 agonist: 104*; D1 PAM: -6; D1 antagonist: 2

Results for COC(=O)c1ccccc1NC(=O)c1ccc(F)cc1F ?
D1 agonist: 12; D1 PAM: -7; D1 antagonist: 2

Results for Oc1cc2c(cc1O)[C@@H](c1ccccc1)CNCC2 ?
TRPV1 PAM: 1; D1 agonist: 5; TRPV1 agonist: 0; D1 PAM: -6; D1 antagonist: -91*

What do the screens show for `COc1ccccc1-c1ccc(/C=C2\C=CC(=O)O2)o1`?
TRPV1 PAM: 4; D1 agonist: 292*; TRPV1 agonist: inconclusive; D1 PAM: 5; D1 antagonist: -5

What do the screens show for `CCOc1cc(/C=N/n2cnnc2)cc(Br)c1O`?
TRPV1 PAM: -3; D1 agonist: 1; TRPV1 agonist: -3; D1 PAM: -3; D1 antagonist: -92*

What do the screens show for `COc1ccc(CNc2nc3c(-c4ccc(C)cc4)nnn3c3ccccc23)cc1`?
D1 agonist: 4; D1 PAM: 1; D1 antagonist: -34*

Results for CC(C)(C)n1nc(-c2ccc(Cl)cc2)c2c(N)ncnc21 ?
TRPV1 PAM: -10; D1 agonist: 1; TRPV1 agonist: 13; D1 PAM: -2; D1 antagonist: -11

Results for N#C/C(=C\c1ccc(N2CCOCC2)o1)C(=O)NCCc1ccccc1 ?
TRPV1 PAM: 9; D1 agonist: 124*; TRPV1 agonist: 26; D1 PAM: 0; D1 antagonist: 2

Results for COc1cccc(Nc2nc(C#N)nc(NC3CCCC3)n2)c1 ?
D1 agonist: 5; D1 PAM: 0; D1 antagonist: -33*

Results for Cc1ccc(S(=O)(=O)NC(C(=O)Oc2ccc3c(C(F)(F)F)cc(=O)oc3c2)c2ccccc2)cc1 (stereo not given) ?
TRPV1 PAM: -15; D1 agonist: 57*; TRPV1 agonist: 23; D1 PAM: -6; D1 antagonist: -9

Results for Cc1ccc(CCNS(=O)(=O)c2cc(-c3cc(C)no3)ccc2C)cc1 ?
D1 agonist: 7; D1 PAM: -3; D1 antagonist: -12

How did CCN1CCN(C(=O)Cn2ncc3c4ccccc4n(Cc4ccccc4F)c3c2=O)CC1 do in these assays?
D1 agonist: 5; D1 PAM: -2; D1 antagonist: 15

Results for O=C(CN1C(=O)c2ccccc2S1(=O)=O)N1CCOCC1 ?
TRPV1 PAM: -3; D1 agonist: 2; TRPV1 agonist: 1; D1 PAM: 1; D1 antagonist: -34*

What do the screens show for `Clc1ccc(N/N=C/c2ccncc2)cc1Cl`?
TRPV1 PAM: -4; D1 agonist: 4; TRPV1 agonist: 23; D1 PAM: -10; D1 antagonist: -34*

How did CCCCCCCCn1c(=O)c(C(=O)OC)c(N)c2ccccc21 do in these assays?
TRPV1 PAM: 12; D1 agonist: 13; TRPV1 agonist: inconclusive; D1 PAM: -10; D1 antagonist: -11

How did Cc1ccc(-c2nc3ccccc3nc2-c2ccccc2)cc1 do in these assays?
TRPV1 PAM: 1; D1 agonist: 4; TRPV1 agonist: 1; D1 PAM: 1; D1 antagonist: -6

What do the screens show for `CC(C)CCNc1ncnc2c1cnn2-c1cccc(Cl)c1`?
D1 agonist: -1; D1 PAM: -1; D1 antagonist: -18

How did Cc1cccc(C)c1OCC(=O)Nc1nc(-c2ccc(Br)cc2)ns1 do in these assays?
D1 agonist: 0; D1 PAM: 2; D1 antagonist: -15

What do the screens show for `O=C(CSc1ccsc1[N+](=O)[O-])N1CCN(c2ccccc2)CC1`?
TRPV1 PAM: -3; D1 agonist: 0; TRPV1 agonist: 11; D1 PAM: -10; D1 antagonist: -31*

What do the screens show for `Cc1csc(CNC(=O)C2CCC(=O)N(CCCc3ccccc3)C2)n1` (stereo not given)?
TRPV1 PAM: -7; D1 agonist: 2; TRPV1 agonist: 2; D1 PAM: -1; D1 antagonist: -14

Results for COc1ccc(C2(C(=O)Nc3cc(C)on3)CCOCC2)cc1 ?
TRPV1 PAM: -1; D1 agonist: -1; TRPV1 agonist: -3; D1 PAM: -1; D1 antagonist: -60*

What do the screens show for `Cc1ccc(OC(=O)c2cccc(S(=O)(=O)N3CCN(C)CC3)c2)c(Br)c1`?
TRPV1 PAM: -5; D1 agonist: 6; TRPV1 agonist: 13; D1 PAM: -10; D1 antagonist: -32*

How did Cc1ccc(-c2nc3c4cnn(-c5cc(Cl)ccc5Cl)c4ncn3n2)cc1 do in these assays?
D1 agonist: 2; D1 PAM: -1; D1 antagonist: 5

How did Cc1ccc(S(=O)(=O)NC(C)(C)CN2CCNCC2)cc1 do in these assays?
TRPV1 PAM: 8; D1 agonist: 4; TRPV1 agonist: -4; D1 PAM: -2; D1 antagonist: 0

Results for O=C(Nc1cc2c(cc1C(=O)c1ccc(Br)cc1)OCCO2)c1ccc(Cl)cc1 ?
D1 agonist: 0; D1 PAM: 0; D1 antagonist: 11
